An excerpt weighted towards active compounds, which were near 2% of everything screened.
aSyn yeast inh = alpha-synuclein toxicity inhibition in yeast. 370,000 compounds, 0.14% hits. Potency, µM (highest dose often 46.1 µM), actives largely listed as activators. Yeast expressing alpha-synuclein, growth rescue, BacTiter-Glo, 24 h; note: nearly all actives have a fitted effect of over 65% in size
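Screening used galactose-induced yeast with toxic alpha-synuclein levels, exposed to compound for 24 hr at 30 deg C. Cell growth, read with BacTiter-Glo luminescence, gave the measured signal.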
TDP43 rescue = inhibitors of TDP-43 toxicity in yeast; TDP-43 expressing yeast growth rescue, BacTiter-Glo, 24 h; 410,000 compounds, 1.8% hits; Potency, µM (series often up to 46.1 µM), hits mostly activators; AID 652104; note: nearly all actives have a fitted effect of over 50% in size
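Readout is BacTiter-Glo luminescence of cell growth, so inhibitors register as activators. TDP-43-expressing yeast at OD600=0.02 in galactose medium, after raffinose pregrowth to mid-log, were incubated with compound for 24 hr at 30 deg C.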
FUS yeast rescue = rescues growth of FUS-expressing yeast | Potency, µM (highest dose often 76.6 µM), most hits filed as activators | S. cerevisiae FUS-expressing, growth rescue, OD600, 24 h | AID 1347120 | 390,000 compounds, 0.24% hits; note: nearly all actives have a fitted effect of over 55% in size
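Steps: raffinose overnight preculture; dilution to OD 0.005 in 2% galactose minimal medium; compound addition (concentration series); 24hr at 30C, 99% humidity; absorbance read at 600 nm.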
mIDH1 inhibitor = blocks human mutant IDH1 R132H enzyme. 390,000 compounds, 0.093% hits. AID 602179. O75874. Potency, µM (highest dose often 76.6 µM), most hits filed as inhibitors. IDH1-R132H enzyme, NADPH consumption, diaphorase/resazurin fluorescence; note: nearly all actives have a fitted effect of over 65% in size
Target sequence (O75874 whole entry R132H, stated change not applied): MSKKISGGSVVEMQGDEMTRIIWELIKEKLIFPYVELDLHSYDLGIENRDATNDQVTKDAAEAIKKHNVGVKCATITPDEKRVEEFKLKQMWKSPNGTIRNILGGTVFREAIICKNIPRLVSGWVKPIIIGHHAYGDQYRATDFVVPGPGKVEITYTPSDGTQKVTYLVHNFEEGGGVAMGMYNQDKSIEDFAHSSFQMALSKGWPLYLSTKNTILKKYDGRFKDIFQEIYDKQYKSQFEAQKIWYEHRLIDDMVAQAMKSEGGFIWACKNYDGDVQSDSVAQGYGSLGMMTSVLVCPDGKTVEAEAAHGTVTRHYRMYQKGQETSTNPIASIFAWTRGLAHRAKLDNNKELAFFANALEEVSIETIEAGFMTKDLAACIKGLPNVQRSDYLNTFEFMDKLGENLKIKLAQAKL
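IDH1-R132H (0.5 ug/mL) preincubated 30 min with compound, then NADPH (0.016 mM) and alpha-KG (2 mM) added; 80 min at RT, pH 7.5. Remaining NADPH coupled via diaphorase/resazurin to fluorescence (540/590 nm); concentration-response curves normalized to no-enzyme control.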
Abeta yeast res = compounds reversing amyloid beta toxicity in yeast; yeast expressing A-beta42, growth rescue, OD600, 48 h; response scale: 0% DMSO, 100% iron-clioquinol control; Potency, µM (titrated, usually from 46.1 µM), hits mostly activators; 410,000 compounds, 0.063% hits; note: nearly all actives have a fitted effect of over 55% in size
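Yeast growth medium received pinned compounds, then yeast cells expressing toxic A-beta were added; plates incubated at 30 C for 48 hr. Growth read as absorbance at 600 nm, normalized to DMSO and equimolar FeCl3 plus clioquinol controls.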
LDHA inh = inhibitors of human lactate dehydrogenase A; P00338; purified LDHA, NADH/diaphorase-resazurin fluorescence; hits give low values; activity change, % (values are at about 110 or 230 µM); 480,000 compounds, 0.15% hits; AID 1347041; in the data active = activity change below about -30%; inconclusive = mostly about -25% to -30%
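Resorufin fluorescence (ex540/em590), read at 0 and 20 min after diaphorase/resazurin addition, reports the NADH left after a 5 min room-temperature reaction of 2 nM human LDH5 with 0.06 mM NADH and 0.2 mM pyruvate.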
Large screens that a line does not name were inactive. Unless noted, calls come from the whole dose curve; as a rule, active = well fitted curve in the direction sought with a large enough effect; inconclusive = small, poorly fitted or top-dose-only effect, or another doubt; inactive = no such curve, though single readings can be large; an effect the other way counts as inactive or inconclusive.

Cc1ccc(NCc2cccn2-c2nnc(N3CCC(C(=O)NCCC(C)C)CC3)s2)cc1	FUS yeast rescue inconclusive (no result: aSyn yeast inh, mIDH1 inhibitor)
CN(C)CCCN(C(=O)COc1ccccc1)c1nc2ccc(Br)cc2s1	none (no result: aSyn yeast inh, TDP43 rescue, FUS yeast rescue, mIDH1 inhibitor, Abeta yeast res)
CCn1c(NC(=O)c2ccccc2)nc2ccccc21	TDP43 rescue inconclusive
CC(C)C1Nc2ccc(C(=O)O)cc2C2C=CCC21 (configuration not stated)	TDP43 rescue 18µM
Fc1cccc(NC(=S)N2CCc3ccccc32)c1	TDP43 rescue 14.1µM, Abeta yeast res inconclusive
COc1cc(C(=O)NCC2CCCO2)ccc1OCc1ccccc1 (configuration not stated)	none
Cc1ccccc1Cn1cnc2c([N+](=O)[O-])c(C)c(C)cc21	TDP43 rescue 13µM
CCCC1Nc2ccc(C(=O)O)cc2C2C=CCC12 (configuration not stated)	TDP43 rescue inconclusive, Abeta yeast res inconclusive
COc1ccc(/C=C(/C(=O)Nc2ccccc2C(=O)NC(C)C)c2ccccc2)cc1	TDP43 rescue 20µM
CCCCOc1ccc(NC(=O)COc2ccccc2C)c2cccnc12	none (no result: aSyn yeast inh, TDP43 rescue, FUS yeast rescue, mIDH1 inhibitor, Abeta yeast res)
CCOc1ccccc1C(=O)N1CCC(n2nnc3cc(C)ccc32)CC1	TDP43 rescue 18µM
NC(=O)c1cc(-c2csc(NC3CCCC3)n2)ccc1O	none (no result: aSyn yeast inh, TDP43 rescue, FUS yeast rescue, mIDH1 inhibitor, Abeta yeast res)
CCc1c(C(=O)Nc2ccc(F)cc2C)cnn1-c1ccc(OC)nn1	none (no result: aSyn yeast inh, TDP43 rescue, FUS yeast rescue, mIDH1 inhibitor, Abeta yeast res)
O=C(NCc1ccccc1)C1C(c2ccc3c(c2)OCO3)=Nc2ccccc2N1C(=O)c1ccccc1 (configuration not stated)	TDP43 rescue 12.6µM (no result: mIDH1 inhibitor)
COc1cccc(-c2cc3nc(-c4ccccc4)cc(N4CCC5(CC4)OCCO5)n3n2)c1	TDP43 rescue 16µM
CC(C1CC1)N(C)C(=O)/C=C/c1cccc(C#N)c1 (configuration not stated)	none (no result: aSyn yeast inh, TDP43 rescue, FUS yeast rescue, mIDH1 inhibitor, Abeta yeast res)
CCOc1ccc(N2C(=O)CC(N3CCN(c4ccc(Cl)cc4)CC3)C2=O)cc1 (configuration not stated)	TDP43 rescue 14.1µM
CC(/C=N/n1c(-c2ccco2)n[nH]c1=S)=C\c1ccccc1	TDP43 rescue 17.8µM
COc1ccc(-c2noc(=O)n2Cc2ccc(C#N)cc2)cc1	none
O=C1c2cnc3ncnn3c2CC2c3ccccc3CCN12 (configuration not stated)	none
COc1ccc(Oc2nnnn2-c2ccccc2)cc1	TDP43 rescue 11µM
c1coc(-c2nnc3sc(Cc4cccs4)nn23)c1	FUS yeast rescue 10µM
Cc1ccc(S(=O)(=O)N(C(=O)c2ccncc2)c2ccc(OC(=O)c3ccncc3)cc2)c(C)c1	aSyn yeast inh inconclusive, TDP43 rescue 7.08µM (no result: FUS yeast rescue)
COCCN1C(=O)c2ccccc2N2C(=O)CCC12C(=O)OCc1cc(=O)oc2cc(C)ccc12 (configuration not stated)	none (no result: aSyn yeast inh, TDP43 rescue, FUS yeast rescue, mIDH1 inhibitor, Abeta yeast res)
FC(F)(F)c1ccc(/C=N/Nc2ccccc2Cl)cc1	none (no result: aSyn yeast inh, TDP43 rescue, FUS yeast rescue, mIDH1 inhibitor, Abeta yeast res)
N#CC1=C(N)C2=CCCC[C@H]2[C@H](c2ccccc2)C1(C#N)C#N	mIDH1 inhibitor 23µM (no result: FUS yeast rescue)
COc1ccc(/C=N/NC(=O)c2ccccc2Cl)cc1CSc1nc2ccccc2s1	FUS yeast rescue inconclusive
Cc1ccccc1NC(CNS(=O)(=O)c1ccccc1)c1ccccc1 (configuration not stated)	none (no result: aSyn yeast inh, TDP43 rescue, FUS yeast rescue, mIDH1 inhibitor, Abeta yeast res)
COc1ccc(-c2noc(=O)n2Cc2ccccc2F)cc1	TDP43 rescue 13µM
COc1ccc(N(C(=O)c2cc(OC)c(OC)c(OC)c2)S(=O)(=O)c2ccc(C)cc2)cc1	FUS yeast rescue 31.6µM (no result: aSyn yeast inh)
CC(CCC(C)C(C)(C)C)[C@@H]1CC[C@H]2C3C[C@H](OS(O)(=S)=S)[C@H]4C[C@H](OS(O)(=S)=S)[C@@H](OS(O)(=S)=S)C[C@]4(C)[C@H]3CC[C@]12C (some centres not stated) (tested in a mixture with another compound)	mIDH1 inhibitor inconclusive, LDHA inh -94.0
O=c1onc(-c2ccccc2)n1Cc1ccc([N+](=O)[O-])cc1	TDP43 rescue 8.9µM
CSc1ncc(C(=O)N2CCN(c3ccc(F)cc3)CC2)c(C)n1	none (no result: aSyn yeast inh)
O=C(c1ccc(-c2ccc(Cl)cc2Cl)o1)N1CCOCC1	TDP43 rescue 18µM
O=C(O)CC(c1cccnc1)c1c[nH]c2ccccc12 (configuration not stated)	none (no result: aSyn yeast inh, TDP43 rescue, FUS yeast rescue, mIDH1 inhibitor, Abeta yeast res)

Source: PubChem
